Experimental findings from PubChem BioAssay (NCI) are described below.

Experiment [1] can be described thus: NCI Yeast Anticancer Drug Screen. Data for the rad50 strain (AID 155).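 Further: 0% = growth of vehicle-only cultures of the same strain.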 To be noted: S. cerevisiae rad50 strain growth inhibition, stronger effect = higher value. Summed up: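 Cells are treated with compound, grown, and their growth is then scored against vehicle-only cultures of the same repair-deficient yeast strain.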
The nature of experiment [2]: NCI Yeast Anticancer Drug Screen. Data for the mec2-1 strain (AID 157). To be noted: S. cerevisiae mec2-1 strain, stronger effect = higher value. Summed up: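 Cells of the genetically defined mec2-1 yeast strain are incubated with test compound. Inhibition of growth is calculated against vehicle-treated controls.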
Experiment [3] is described as follows: NCI Yeast Anticancer Drug Screen. Data for the sgs1 mgt1 strain (AID 161).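 Further: 0% = growth of cultures given vehicle only.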 To be noted: S. cerevisiae sgs1 mgt1 strain, stronger effect = higher value. Summed up:
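Test agents were incubated with a DNA-repair-mutant yeast strain. Growth was then read and compared against vehicle-treated controls.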

Experiment [4] in a line: NCI Yeast Anticancer Drug Screen. Data for the cln2 rad14 strain (AID 165).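 Further: 0% = growth equal to vehicle treated cultures.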 To be noted: S. cerevisiae cln2 rad14 strain, stronger effect = higher value. Summed up: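 The screen exposed genetically defined yeast (cln2 rad14) to test compounds and scored growth inhibition relative to vehicle-treated controls.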
The nature of experiment [5]: NCI Yeast Anticancer Drug Screen. Data for the bub3 strain (AID 167). To be noted: S. cerevisiae bub3 mutant strain, stronger effect = higher value. Summed up:
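Part of a panel of yeast mutants defective in DNA damage repair or cell cycle regulation. Each strain is grown with compound, and inhibition is calculated relative to solvent-treated cultures.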

Experiment [6] is described as follows: NCI Yeast Anticancer Drug Screen. Data for the mlh1 rad18 strain (AID 175). To be noted: S. cerevisiae mlh1 rad18 strain growth inhibition, stronger effect = higher value. Summed up:
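Compound-treated yeast growth, normalised to vehicle controls. Strain bears defined DNA repair mutations.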

The mark [7] stands for this setting: at 5.0 µM (retest, dose inferred, filed as 0.5).
Where [8] appears, read: at 50.0 µM (retest, dose inferred, filed as 5.0).

This is part of a sample that, as a whole, favours compounds with a hit. Of some 79,000 tested, about 15% had one in any assay. Values without a mark were called inactive. Calls of active or inactive are those of the source. No stated cut-off is given here; in the data, active means growth inhibition above about 70%; inactive means the rest.

Take `CC(C)CCCC(C)C1CCC2C3CC=C4CC(OC(=O)Nc5ccc(S(=O)(=O)c6ccc(F)cc6)cc5)CCC4(C)C3CCC12C` (stereo not given): the growth inhibition in experiment [1] (setting [7]) was 3%; in experiment [1] (setting [8]) it was 2%; in experiment [1] (at 50.0 µM), 96.3% (active); in experiment [2] (setting [7]), 1%; in experiment [2] (setting [8]), 4%; in experiment [2] (at 50.0 µM) it was 98% (active). The growth inhibition was 0% in experiment [3] (setting [7]); 0% in experiment [3] (setting [8]); 97.8% (active) in experiment [3] (at 50.0 µM); 3% in experiment [4] (setting [7]); 9% in experiment [4] (setting [8]); 51.5% in experiment [4] (at 50.0 µM). Further, the growth inhibition in experiment [5] (setting [7]) was 1%; in experiment [5] (setting [8]), -12%; in experiment [5] (at 50.0 µM) it was 96.7% (active); in experiment [6] (setting [7]), 4%; in experiment [6] (setting [8]), -6%; in experiment [6] (at 50.0 µM) it was 96.4% (active).
With `CC(C)CCOC(=O)Nc1cccc(Cl)c1`, the growth inhibition in experiment [1] (setting [7]) is 2%; in experiment [1] (setting [8]), 76% (active); in experiment [1] (at 50.0 µM) it was 62.1%; in experiment [2] (setting [7]) it was -4%; in experiment [2] (setting [8]) it was 11%; in experiment [2] (at 50.0 µM), 12.8%. Besides, the growth inhibition in experiment [3] (setting [7]) was 0%; in experiment [3] (setting [8]), 36%; in experiment [3] (at 50.0 µM), 66.2%; in experiment [4] (setting [7]), 1%; in experiment [4] (setting [8]), -8%; in experiment [4] (at 50.0 µM), 13.2%. Besides, the growth inhibition was 47% in experiment [5] (setting [7]); 17% in experiment [5] (setting [8]); -0.75% in experiment [5] (at 50.0 µM); 4% in experiment [6] (setting [7]); 33% in experiment [6] (setting [8]); 44% in experiment [6] (at 50.0 µM).
Take `O=[N+]([O-])c1ccc(O)c(C2CCCCC2)c1`: the growth inhibition in experiment [1] (setting [7]) is 72% (active); in experiment [1] (setting [8]) it was 98% (active); in experiment [1] (at 50.0 µM), 99.5% (active); in experiment [2] (setting [7]), 67%; in experiment [2] (setting [8]), 99% (active); in experiment [2] (at 50.0 µM), 99.2% (active). The growth inhibition in experiment [3] (setting [7]) was 62%; in experiment [3] (setting [8]), 99% (active); in experiment [3] (at 50.0 µM) it was 99.7% (active); in experiment [4] (setting [7]), 64%; in experiment [4] (setting [8]) it was 99% (active); in experiment [4] (at 50.0 µM), 99.5% (active). The growth inhibition was 79% (active) in experiment [5] (setting [7]); 98% (active) in experiment [5] (setting [8]); 100% (active) in experiment [5] (at 50.0 µM); 87% (active) in experiment [6] (setting [7]); 99% (active) in experiment [6] (setting [8]); 99% (active) in experiment [6] (at 50.0 µM).
`COC1=C(Br)C(=O)N/C1=C(\OC)c1ccccc1`: the growth inhibition in experiment [1] (setting [7]) is 4%; in experiment [1] (setting [8]), 9%; in experiment [1] (at 50.0 µM), 11.3%; in experiment [2] (setting [7]), 4%; in experiment [2] (setting [8]), 1%; in experiment [2] (at 50.0 µM), -8.9%. For the same compound, the growth inhibition in experiment [3] (setting [7]) was 6%; in experiment [3] (setting [8]) it was 15%; in experiment [3] (at 50.0 µM), 29.9%; in experiment [4] (setting [7]), 6%; in experiment [4] (setting [8]), 0%; in experiment [4] (at 50.0 µM) it was 37.9%. In addition, the growth inhibition in experiment [5] (setting [7]) was 21%; in experiment [5] (setting [8]) it was 0%; in experiment [5] (at 50.0 µM), -1.65%; in experiment [6] (setting [7]) it was 2%; in experiment [6] (setting [8]), 4%; in experiment [6] (at 50.0 µM), 6.15%.
Take `COc1ccc(/C=C/c2ccc3ccccc3n2)cc1OC`: the growth inhibition in experiment [1] (setting [7]) was 3%; in experiment [1] (setting [8]), 97% (active); in experiment [1] (at 50.0 µM), 93.8% (active); in experiment [2] (setting [7]), 8%; in experiment [2] (setting [8]) it was 98% (active); in experiment [2] (at 50.0 µM), 97% (active). The growth inhibition was 3% in experiment [3] (setting [7]); 93% (active) in experiment [3] (setting [8]); 97.5% (active) in experiment [3] (at 50.0 µM); 1% in experiment [4] (setting [7]); 96% (active) in experiment [4] (setting [8]); 83.6% (active) in experiment [4] (at 50.0 µM). In addition, the growth inhibition was 10% in experiment [5] (setting [7]); 98% (active) in experiment [5] (setting [8]); 95.3% (active) in experiment [5] (at 50.0 µM); -1% in experiment [6] (setting [7]); 97% (active) in experiment [6] (setting [8]); 95.7% (active) in experiment [6] (at 50.0 µM).
Regarding `CCOC(=O)c1nc(SC)sc1NC(=O)c1ccccc1Cl`, the growth inhibition in experiment [1] (setting [7]) was 1%; in experiment [1] (setting [8]), 1%; in experiment [1] (at 50.0 µM), 19.4%; in experiment [2] (setting [7]), -5%; in experiment [2] (setting [8]) it was -5%; in experiment [2] (at 50.0 µM), -15.6%. For the same compound, the growth inhibition in experiment [3] (setting [7]) is 4%; in experiment [3] (setting [8]), 4%; in experiment [3] (at 50.0 µM) it was 77.8% (active); in experiment [4] (setting [7]), -13%; in experiment [4] (setting [8]), -13%; in experiment [4] (at 50.0 µM), 27.8%. Besides, the growth inhibition is -14% in experiment [5] (setting [7]); -14% in experiment [5] (setting [8]); 30.4% in experiment [5] (at 50.0 µM); -5% in experiment [6] (setting [7]); -5% in experiment [6] (setting [8]); -8.2% in experiment [6] (at 50.0 µM).
As for `CC(C)OC(=O)C1C=CCc2c(O)ccc(O)c21` (stereo not given), the growth inhibition in experiment [1] (setting [7]) is 8%; in experiment [1] (setting [8]), 25%; in experiment [1] (at 50.0 µM) it was 21.2%; in experiment [2] (setting [7]) it was 15%; in experiment [2] (setting [8]), 24%; in experiment [2] (at 50.0 µM), 11.8%. Also, the growth inhibition in experiment [3] (setting [7]) is 12%; in experiment [3] (setting [8]), 44%; in experiment [3] (at 50.0 µM), 61%; in experiment [4] (setting [7]), 7%; in experiment [4] (setting [8]) it was 22%; in experiment [4] (at 50.0 µM), 65.9%. For the same compound, the growth inhibition was 4% in experiment [5] (setting [7]); 24% in experiment [5] (setting [8]); 52% in experiment [5] (at 50.0 µM); 11% in experiment [6] (setting [7]); 35% in experiment [6] (setting [8]); 86.2% (active) in experiment [6] (at 50.0 µM).
Regarding `CCCC(/C=N/N=C(N)N)=N\N=C(N)N`, the growth inhibition in experiment [1] (setting [7]) is -24%; in experiment [1] (setting [8]) it was -8%; in experiment [1] (at 50.0 µM), -24.1%; in experiment [2] (setting [7]), -11%; in experiment [2] (setting [8]), 4%; in experiment [2] (at 50.0 µM), -8.95%. Moreover, the growth inhibition in experiment [3] (setting [7]) was -1%; in experiment [3] (setting [8]) it was -30%; in experiment [3] (at 50.0 µM) it was -14.3%; in experiment [4] (setting [7]) it was 10%; in experiment [4] (setting [8]), 0%; in experiment [4] (at 50.0 µM), -33.1%. For the same compound, the growth inhibition in experiment [5] (setting [7]) is -12%; in experiment [5] (setting [8]), -2%; in experiment [5] (at 50.0 µM), -8.95%; in experiment [6] (setting [7]), 4%; in experiment [6] (setting [8]), -1%; in experiment [6] (at 50.0 µM) it was -10.6%.
For the compound `Clc1nc(Cl)nc(N2CCCc3ccccc32)n1`, the growth inhibition is -24% in experiment [1] (setting [7]); 78% (active) in experiment [1] (setting [8]); 69.1% in experiment [1] (at 50.0 µM); -10% in experiment [2] (setting [7]); 78% (active) in experiment [2] (setting [8]); 70.9% (active) in experiment [2] (at 50.0 µM). The growth inhibition in experiment [3] (setting [7]) is -19%; in experiment [3] (setting [8]), 67%; in experiment [3] (at 50.0 µM), 85.9% (active); in experiment [4] (setting [7]), 22%; in experiment [4] (setting [8]) it was 56%; in experiment [4] (at 50.0 µM), 74.7% (active). Further, the growth inhibition is -10% in experiment [5] (setting [7]); 91% (active) in experiment [5] (setting [8]); 79% (active) in experiment [5] (at 50.0 µM); 2% in experiment [6] (setting [7]); 82% (active) in experiment [6] (setting [8]); 74.3% (active) in experiment [6] (at 50.0 µM).
On to `Cc1c2ccccc2c(C)c2c1cc(F)c1ccccc12`, for which the growth inhibition in experiment [1] (setting [7]) is 32%; in experiment [1] (setting [8]), 88% (active); in experiment [1] (at 50.0 µM), 96.1% (active); in experiment [2] (setting [7]), 43%; in experiment [2] (setting [8]), 92% (active); in experiment [2] (at 50.0 µM), 97.3% (active). For the same compound, the growth inhibition in experiment [3] (setting [7]) was 46%; in experiment [3] (setting [8]), 94% (active); in experiment [3] (at 50.0 µM) it was 96.4% (active); in experiment [4] (setting [7]), 34%; in experiment [4] (setting [8]) it was 91% (active); in experiment [4] (at 50.0 µM), 94.5% (active). Besides, the growth inhibition was 21% in experiment [5] (setting [7]); 90% (active) in experiment [5] (setting [8]); 94.8% (active) in experiment [5] (at 50.0 µM); 55% in experiment [6] (setting [7]); 89% (active) in experiment [6] (setting [8]); 93.8% (active) in experiment [6] (at 50.0 µM).
